The text below walks through data of PubChem BioAssay (NCI).

Among the test systems are HCT-15 colon; HT29 colon; SNB-75 CNS; SNB-19 CNS; PC-3 prostate; SK-MEL-5 melanoma; UACC-62 melanoma; LOX IMVI melanoma; SK-MEL-28 melanoma; U251 CNS.
Test in all cases: NCI-60 one-dose screen, 48 h (100 = growth as untreated, 0 = no growth, -100 = all killed)
Holding throughout (details): 10 µM unless noted

Compounds without any hit were thinned out: in the full panel of roughly 83,000, 20% have a hit.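 The test compound was applied at a single concentration to cells in 96-well plates for 48 hours, and percent growth was recorded.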 Unmarked numbers belong to inactive results. Activity calls are given as the source filed them. The calls were made as follows: active = growth percent below 10; inactive = the rest.

In the case of `O=CNc1ccc(-n2cnc3cc(-c4ccc(O)cc4)ccc32)cc1`, the growth is 74% in the assay on HCT-15 colon; 111% in the assay with HT29 colon; 59.3% with SNB-75 CNS; 88.5% with SNB-19 CNS; 88.1% in the assay with PC-3 prostate; 79.4% in the assay on SK-MEL-5 melanoma. Also, the growth with UACC-62 melanoma was 99.2%; with LOX IMVI melanoma, 93.7%; with SK-MEL-28 melanoma it was 92.9%.

Consider `CN1C(=O)C(O)(CC(=O)c2cc3ccccc3oc2=O)c2ccccc21` (centres undefined), for which the growth was 94.7% in the assay with HCT-15 colon; 104% with HT29 colon; 107% in the assay on SNB-75 CNS; 93.3% with SNB-19 CNS; 92.4% in the assay with PC-3 prostate; 100% in the assay on SK-MEL-5 melanoma. Moreover, the growth is 86.8% with UACC-62 melanoma, 87.9% with LOX IMVI melanoma and 107% in the assay on SK-MEL-28 melanoma.

On to `COc1ccc([C@H]2C(C(=O)c3ccc(Cl)cc3)C3(N[C@@H]2c2ccccc2)C(=O)Nc2ccccc23)cc1` (some centres undefined), for which the growth in the assay with HCT-15 colon was 16.4%; in the assay on HT29 colon, 9.82% (active); in the assay with SNB-75 CNS, 35%; in the assay with SNB-19 CNS it was 42.2%; in the assay on PC-3 prostate, 36.9%; in the assay on SK-MEL-5 melanoma, 26%. Also, the results for the growth in the assay on UACC-62 melanoma, in the assay with LOX IMVI melanoma and in the assay with SK-MEL-28 melanoma were 9.8% (active), 12.2% and 49.7%, respectively.

Turning to `O=C(CSc1nnc(-c2ccc(-c3nc4ccc(Cl)cc4[nH]3)cc2)o1)Nc1ccccc1`, the growth was 25.2% in the assay on HCT-15 colon; 41% in the assay on HT29 colon; -16.8% (active) in the assay on SNB-75 CNS; -42.4% (active) in the assay on SNB-19 CNS; -79.2% (active) in the assay on U251 CNS; -13.6% (active) with PC-3 prostate. The results for the growth in the assay on SK-MEL-5 melanoma, in the assay on LOX IMVI melanoma and in the assay with SK-MEL-28 melanoma were 13.2%, -65.6% (active) and -89.2% (active), respectively.

Consider `Cc1ccc(N=Nc2c(N)nn3c(-c4cc5cc(Br)ccc5oc4=O)ccnc23)cc1`, for which the growth with HCT-15 colon was 79.2%; in the assay with HT29 colon it was 65%; in the assay with SNB-75 CNS, 61.3%; in the assay on SNB-19 CNS, -13% (active); in the assay with PC-3 prostate, 88.3%; in the assay on SK-MEL-5 melanoma, 50.8%. In addition, the growth in the assay on UACC-62 melanoma was 99.5%; in the assay with LOX IMVI melanoma, 51.8%; in the assay with SK-MEL-28 melanoma, 110%.

In the case of `Cn1cc(-c2cc(N)n3nc(-c4c[nH]c5ccc(Cl)cc45)cc3n2)c2cc(Br)cnc21`, the growth in the assay with HCT-15 colon is -80.2% (active); in the assay with HT29 colon it was -72% (active); with SNB-75 CNS it was -24.4% (active); with SNB-19 CNS, 2.78% (active); with PC-3 prostate it was -52.4% (active); in the assay on SK-MEL-5 melanoma it was -57% (active). Besides, the results for the growth in the assay on UACC-62 melanoma, in the assay with LOX IMVI melanoma and with SK-MEL-28 melanoma were -59.6% (active), -93.3% (active) and -25.9% (active), respectively.

Regarding `O=C(NNC(=O)c1ccc(OCc2nc3ccc(Cl)cc3[nH]2)cc1)Nc1ccc(Cl)c(Cl)c1`, the growth with HCT-15 colon is 98.9%; in the assay on HT29 colon it was 67.2%; in the assay with SNB-75 CNS, 111%; in the assay with SNB-19 CNS it was 20.2%; with PC-3 prostate, 63.3%; with SK-MEL-5 melanoma, 56.5%. Besides, the figures for the growth with UACC-62 melanoma, in the assay on LOX IMVI melanoma and with SK-MEL-28 melanoma were 62.7%, 40% and 8.8% (active), respectively.

`CCOc1ccc2[nH]c(=O)c(C(c3nnnn3CC3CCCO3)N3CCN(Cc4ccccc4)CC3)cc2c1` (centres undefined): the growth is 99.7% in the assay on HCT-15 colon; 117% in the assay on HT29 colon; -22.2% (active) in the assay with SNB-75 CNS; 38.5% in the assay on SNB-19 CNS; 94% in the assay with PC-3 prostate; 104% in the assay on SK-MEL-5 melanoma. The figures for the growth in the assay with UACC-62 melanoma, with LOX IMVI melanoma and with SK-MEL-28 melanoma were 76.3%, 87.2% and 101%, respectively.

For `Nc1cc2ccccc2c(=O)n1NC(=O)c1ccc(Br)cc1`, the growth in the assay with HCT-15 colon is 99.4%; in the assay with HT29 colon, 118%; in the assay with SNB-75 CNS, 58.4%; in the assay on SNB-19 CNS it was 84.5%; in the assay on PC-3 prostate, 95.3%; in the assay on SK-MEL-5 melanoma it was 88.1%. In addition, the growth in the assay on UACC-62 melanoma is 80.6%; in the assay with LOX IMVI melanoma it was 84.2%; in the assay on SK-MEL-28 melanoma, 88%.

For the molecule `C[C@@H](Nc1c(C#N)cnc2ccc(-c3cnc4[nH]ncc4c3)cc12)c1ccccc1`, the growth with HCT-15 colon is 8.64% (active); with HT29 colon, 79.5%; in the assay on SNB-75 CNS, -26.9% (active); in the assay on SNB-19 CNS, 30.7%; in the assay on PC-3 prostate, 13.4%; in the assay on SK-MEL-5 melanoma, -67.5% (active). In addition, the growth is -16% (active) in the assay with UACC-62 melanoma, 16% in the assay on LOX IMVI melanoma and 15.4% with SK-MEL-28 melanoma.

Turning to `COc1ccc(NC(=O)Cn2c(/C=C/c3cccc(Br)c3)nc3ccccc3c2=O)cc1`, the growth with HCT-15 colon is 70.9%; in the assay on HT29 colon, 51.9%; in the assay with SNB-75 CNS it was -29.7% (active); with SNB-19 CNS, 49.3%; in the assay with PC-3 prostate it was 79.3%; in the assay with SK-MEL-5 melanoma, 78.5%. In addition, the growth with UACC-62 melanoma was 68.4%; in the assay with LOX IMVI melanoma, 28.8%.

Consider `NS(=O)(=O)c1ccc(Nc2nc(N/N=C/c3cc(Br)c(O)c(Br)c3)nc(Nc3ccccc3)n2)cc1`, for which the growth in the assay with HCT-15 colon was 80.5%; in the assay with HT29 colon, 32.1%; in the assay with SNB-75 CNS it was 25.7%; with SNB-19 CNS, 14.9%; in the assay on U251 CNS, 27.6%; with PC-3 prostate, 57.7%. The values for the growth in the assay on SK-MEL-5 melanoma, in the assay with LOX IMVI melanoma and in the assay on SK-MEL-28 melanoma were -26.6% (active), -23.5% (active) and 34.4%, respectively.

As for `COc1ccccc1NC(=O)c1ccc(NC(=O)CCl)s1`, the growth in the assay on HCT-15 colon was -50.8% (active); with HT29 colon it was -66.1% (active); in the assay with SNB-75 CNS it was 35.9%; with SNB-19 CNS it was 42.1%; in the assay on PC-3 prostate it was -46.7% (active); in the assay on SK-MEL-5 melanoma, -23.3% (active). Further, the growth in the assay on UACC-62 melanoma was -83.2% (active); in the assay on LOX IMVI melanoma, -93.4% (active); with SK-MEL-28 melanoma, 1.77% (active).

For `CC[C@]12C=CCN3CC[C@]4(C(=C(C(=O)OC)C1)Nc1cc(OC)c([C@@H]5[C@H]6O[C@H]6[C@@]6(CC)CC(C(=O)OC)=C7Nc8cc(OC)ccc8[C@@]78CCN5[C@@H]68)cc14)[C@@H]32`, the growth in the assay on HCT-15 colon is 24.8%; in the assay on HT29 colon it was 58.9%; with SNB-75 CNS it was 50%; in the assay with SNB-19 CNS it was 58.2%; with PC-3 prostate, 18.7%; in the assay with SK-MEL-5 melanoma, 27.9%. The growth with UACC-62 melanoma was 42.9%; with LOX IMVI melanoma it was 15.5%; with SK-MEL-28 melanoma, 82.5%.

As to `CC1CCc2c(sc3nc(SCC(=O)c4cccc(Br)c4)n(-c4ccccc4)c(=O)c23)C1` (centres undefined), the growth with HCT-15 colon was 41%; in the assay on HT29 colon, 21.6%; in the assay with SNB-75 CNS, 54.9%; in the assay with SNB-19 CNS it was 64.8%; with U251 CNS, -25.5% (active); with PC-3 prostate, 56.6%. The results for the growth in the assay on SK-MEL-5 melanoma, in the assay with LOX IMVI melanoma and with SK-MEL-28 melanoma were 66%, 45.2% and 73.5%, respectively.
